# Results published in PubChem BioAssay.
# “And” between values parts separate entries of the source, which are not always exact repeats. Identical values can stand only once. The source holds several records for some structures; these can differ, active in one and inactive in another. The source made the active and inactive calls. Unless noted, no rule for the calls is given here.
# Legend:
# [1] = P. berghei load reduction in hepatocytes – cell-based, HepG2, luciferase luminescence, HepG2 viability, primary screen (AID 624349; in the data active = parasite load remaining mostly below about 12%, no sharp cut-off; inactive = mostly above about 10%;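 also: 100% = mean of DMSO negative control wells on the same plate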); conditions: P. berghei liver stage in HepG2, luciferase luminescence, concentration not given here; parasite load remaining: stronger effect = lower value; viability: measured here: HepG2 viability without parasites
# [2] = signal quenchers or enhancers, Cy5 substrate/SSB – biochemical, NIH Clinical Collection, E. coli SSB, artefact control for HCV NS3 helicase inhibitor project (AID 743268); conditions: Cy5-oligo bound E. coli SSB, fluorescence interference
# [3] = tested on: Hepatitis C virus NS3 helicase; experiment: blockers of NS3h binding to DNA – biochemical, fluorescence polarization, NIH Clinical Collection, primary screen (AID 743270); conditions: NS3 helicase binding to Cy5-dT15 DNA, stronger effect = higher value, concentration not given here
# [4] = biological target: Single-stranded DNA-binding protein (Escherichia coli (strain K12)) (UniProt P0AGE0); experiment: SSB-ssDNA binding inhibitors – biochemical, fluorescence polarization, NIH Clinical Collection, counter-screen for HCV NS3 helicase inhibitor project (AID 743271; in the data active = inhibition above about 28%); conditions: E. coli SSB-DNA binding, stronger effect = higher value, concentration not given here
# [5] = compounds distorting NS3 helicase fluorescence signal – biochemical, NIH Clinical Collection, artefact control for HCV NS3 helicase inhibitor project (AID 743272); conditions: fluorescence interference counterscreen, HCV NS3 helicase assay; stronger effect = lower value;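 also: HCV NS3 helicase with a Cy5 labelled single stranded DNA probe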
# [6] = tested on: Neuropilin-2 / VEGF-C interaction (human); experiment: small molecules blocking Neuropilin-2/VEGF-C interaction – biochemical, microplate binding format, z-score (AID 743281); conditions: microplate NRP2/VEGF-C binding assay; stronger effect = lower value
# [7] = Wnt pathway potentiators raising nuclear beta-catenin – imaging, WNT3A-conditioned medium, mouse C2C12, NPC library, primary screen (AID 1117326; in the data active = nuclear beta-catenin stimulation mostly above about 4.2%, no sharp cut-off; inactive = mostly below about 10%); conditions: stronger effect = higher value
# [8] = stimulators of insulin release from INS-1E, primary screen, cell-based, 5 mM glucose, NPC library (AID 1117329;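 active = compound raises insulin release from rat beta cells at 5 mM glucose, no numeric limit stated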); conditions: rat INS-1E insulin secretion, at 10 µM, stronger effect = higher value
# [9] = growth inhibition of GSK3B-pretreated HCT116 cells – cell-based, CellTiter-Glo, 0.2 to 20 µM (AID 1117336;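 active = compounds lowering colon cancer cell viability after pretreatment blocking the GSK3B kinase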); conditions: HCT116 viability after GSK3B inhibitor, at 20 µM, stronger effect = higher value
# [10] = inhibition of endothelial tube formation, primary screen, imaging, VEGF stimulated, CD31 staining, tube area, NPC library (AID 1117340;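 active = compound that reduces growth-factor-driven endothelial tube area in a mixed cell culture, no cutoff stated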); conditions: VEGF-stimulated ADSC/ECFC co-culture, at 10 µM, stronger effect = higher value
# [11] = GLP1 release stimulators, primary, NCI-H716, NPC library (AID 1117341;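 active = compound raises GLP1 secretion from the human gut endocrine cells, with no numeric limit stated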); conditions: NCI-H716 cells, at 10 µM, stronger effect = higher value
# [12] = HCT116 colon cancer cell growth inhibition, primary screen, CellTiter-Glo luminescence, NPC library (AID 1117342;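 active = compounds that lower survival of HCT116 colon cancer cells in the luminescence readout, no numeric limit stated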); conditions: at 20 µM (top of the series)
# [13] = reduced SW480 viability measured with CellTiter-Glo, NPC library, primary (AID 1117343;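 active = compounds that lower viability of the colon cancer cells in the luminescence readout, with no numeric limit stated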); conditions: CellTiter-Glo luminescence; at 20 µM (top of the series)
# [14] = NPC library primary testing for decreased DLD-1 cell viability via CellTiter-Glo (AID 1117346;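 active = compounds that lower survival of DLD-1 colon cancer cells in the luminescence readout, no cutoff given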); conditions: DLD-1 viability, CellTiter-Glo luminescence; at 20 µM (top of the series)
SMILES,parasite load remaining [1],viability [1],fluorescence ratio [2],inhibition [3],inhibition [4],fluorescence ratio [5],z-score [6],nuclear beta-catenin stimulation ([7]; at 10 µM),"nuclear beta-catenin stimulation ([7]; stimulation, at 2 µM) [%]",insulin secretion stimulation [8],viability decrease [9],tube area decrease [10],GLP1 secretion stimulation [11],inhibition of viability [12],viability decrease (inhibition) [13],viability decrease (inhibition) [14]
O=C1c2cccc3c2[C@H](CCC3)CN1[C@@H]1CN2CCC1CC2,80.1% (inactive),69.6%,0.94 (inactive),-1.09% (inactive),9.84% (inactive),0.96 (inactive),-0.136 (inactive),0.4% (inactive),1.5,2.7% (inactive),19.7% (inactive),-6.9% (inactive),-4.5% (inactive),42% (inactive),31% (inactive),29.6% (inactive)
COc1cc(C(=O)NS(=O)(=O)c2ccccc2C)ccc1Cc1cn(C)c2ccc(NC(=O)OC3CCCC3)cc12,103% (inactive) and 39.6% (inactive),73.8% and 104%,0.99 (inactive),16.2% (active),25.3% (inactive),1.03 (inactive),-5.32 (active),0.1% (inactive),0.4,3.85% (inactive),106% (active),44.5% (active),19.5% (inactive),106% (active),120% (active),98.2% (active)
COc1cc(C(=O)NC2CCCNC2)cc(OC)c1OC (centres undefined),134% (inactive),80.6%,1 (inactive),2.77% (inactive),2.98% (inactive),0.98 (inactive),-0.315 (inactive),22.4% (inactive),2.8,1.6% (inactive),-5.2% (inactive),0.1% (inactive),3.3% (inactive),0.8% (inactive),37.5% (inactive),15.8% (inactive)
O=C(c1ccc(F)cc1)C1CCN(CCn2c(=S)[nH]c3ccccc3c2=O)CC1,28.9% (inactive),66.9%,1.05 (inactive),10.7% (inactive),26.1% (inactive),1.06 (inactive),0.126 (inactive),2.2% (inactive),-0.2,-1.4% (inactive),63.4% (active),-7.4% (inactive),3.7% (inactive),69.7% (active),69.7% (active),59.8% (active)
CCN(CC)CC1CCCCN1CC(=O)N1c2ccccc2C(=O)Nc2cccnc21 (centres undefined),84.2% (inactive),71.2%,1.04 (inactive),-2.77% (inactive),-2.41% (inactive),1.04 (inactive),-0.131 (inactive),6.3% (inactive),1.6,4% (inactive),-12.6% (inactive),-28.2% (inactive),7.7% (inactive),1.17% (inactive),-3.8% (inactive),6.8% (inactive)
Cc1c(O)cccc1C(=O)N[C@@H](CSc1ccccc1)[C@H](O)CN1C[C@H]2CCCC[C@H]2C[C@H]1C(=O)NC(C)(C)C,23.1% (inactive) and 3.4% (inactive),69.9% and 65.5%,0.95 (inactive),-4.36% (inactive),2.98% (inactive),0.94 (inactive),0.175 (inactive),2.3% (inactive),-1.9,2.3% (inactive),117% (active),67.1% (active),7.9% (inactive),124% (active),158% (active),100% (active)
CCOC(=O)C1=C(C)NC(C)=C(C(=O)OCC)C1c1ccccc1/C=C/C(=O)OC(C)(C)C,-0.13% (active) and 24.4% (inactive),74.1% and 104%,0.9 (inactive),3.28% (inactive),3.54% (inactive),0.9 (inactive),-0.248 (inactive),3% (inactive),1.2,0.3% (inactive),117% (active),101% (active),-0.4% (inactive),124% (active),158% (active),101% (active)
C[C@H]1COc2c(C3(N)CC3)c(F)cc3c(=O)c(C(=O)O)cn1c23,143% (inactive) and 21.7% (inactive),89.8% and 67.5%,1.05 (inactive),5.15% (inactive),-0.1% (inactive),1.02 (inactive),0.653 (inactive),1.2% (inactive),0.2,-0.9% (inactive),-4.4% (inactive),2.8% (inactive),4.2% (inactive),-19.1% (inactive),43.9% (inactive),24.9% (inactive)
CC(C)c1nc(CN(C)C(=O)N[C@H](C(=O)N[C@@H](Cc2ccccc2)C[C@H](O)[C@H](Cc2ccccc2)NC(=O)OCc2cncs2)C(C)C)cs1,53.8% (inactive),79.2%,1.03 (inactive),3.56% (inactive),9.91% (inactive),0.89 (inactive),0.723 (inactive),7.7% (inactive),5.1,0.2% (inactive),33.5% (inactive),-13.5% (inactive),-0.8% (inactive),67.7% (active),4.9% (inactive),19.4% (inactive)
